Some test systems named below: NCI-H23 lung; NCI-H322M lung; HOP-62 NSCLC; NCI-H460 lung; HOP-92 NSCLC; NCI-H522 lung; A549/ATCC NSCLC; 786-0 renal; COLO 205 colon; DU-145 prostate; K-562 leukemia; MALME-3M melanoma; MDA-MB-231 breast; RXF 393 renal; SF-268 CNS; SF-295 CNS; SF-539 CNS; UACC-257 melanoma; M14 melanoma; HCT-15 colon.
What all share (test): NCI-60 one-dose screen, 48 h (100 = growth as untreated, 0 = no growth, -100 = all killed)
Holding throughout (details): 10 µM unless noted

This is part of a sample that, as a whole, favours compounds with a hit. Of some 83,000 tested, about 20% had one in any assay.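 Results are percent growth after 48 hours of single-concentration exposure. 100 means growth as in untreated cells, lower positive values show inhibition; negative values down to -100 show cell death.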 A number with no mark means an inactive call. Calls of active or inactive are those of the source. The calls were made as follows: active = growth percent below 10; inactive = the rest.

On to `O=Cc1c(OCc2cnnn2CC(=O)Nc2ccc(Br)cc2)ccc2ccccc12`, for which the growth in the test on NCI-H23 lung was 86.4%; with NCI-H322M lung, 96.1%; in the test on HOP-62 NSCLC it was 97.7%; in the test with NCI-H460 lung, 97.3%; in the test with HOP-92 NSCLC, 85.7%; with NCI-H522 lung, 77.2%. Moreover, the growth was 91.6% with A549/ATCC NSCLC; 102% in the test on 786-0 renal; 106% in the test with COLO 205 colon; 96.9% in the test with DU-145 prostate; 91.4% with K-562 leukemia; 88.4% with MALME-3M melanoma. Further, the growth is 84.4% in the test on MDA-MB-231 breast; 100% with RXF 393 renal; 92.7% with SF-268 CNS; 88.9% in the test on SF-295 CNS; 96.3% in the test with SF-539 CNS; 87% with UACC-257 melanoma. Besides, the growth was 98.6% in the test with M14 melanoma and 80.4% with HCT-15 colon.
Consider `CCCCCCn1c(=N)n(CC(O)COc2cccc(C)c2)c2ccccc21` (stereo not given), for which the growth was 11% in the test with NCI-H23 lung; -42.8% (active) in the test with NCI-H322M lung; -74.6% (active) with HOP-62 NSCLC; -68.1% (active) in the test with NCI-H460 lung; -6.11% (active) with HOP-92 NSCLC; -74.5% (active) with NCI-H522 lung. Moreover, the growth was -32.3% (active) with A549/ATCC NSCLC; -86.5% (active) in the test on 786-0 renal; -94.4% (active) in the test on COLO 205 colon; -22.4% (active) in the test on DU-145 prostate; -2.58% (active) in the test on K-562 leukemia; -90.9% (active) with MALME-3M melanoma. In addition, the growth was -70.7% (active) in the test on MDA-MB-231 breast; -95.1% (active) in the test with RXF 393 renal; -14.2% (active) in the test with SF-268 CNS; -85.7% (active) with SF-295 CNS; -86.4% (active) in the test with SF-539 CNS; -87.8% (active) with UACC-257 melanoma. In addition, the growth in the test with M14 melanoma is -75.2% (active); in the test with HCT-15 colon it was -18.8% (active).
Take `COc1cc(C(C)n2cc(-c3ccccc3)nn2)ccc1OC1CCCCC1` (stereo not given): the growth in the test on NCI-H23 lung is 47.7%; with NCI-H322M lung, 78.1%; with HOP-62 NSCLC, 69.4%; with NCI-H460 lung it was 70.5%; in the test on HOP-92 NSCLC, 69.9%; in the test on NCI-H522 lung, 50.3%. The growth was 61.6% with A549/ATCC NSCLC; 78.1% in the test on 786-0 renal; 97.9% with COLO 205 colon; 84.3% in the test with DU-145 prostate; 25.9% in the test with K-562 leukemia; 87.7% with MALME-3M melanoma. The growth with MDA-MB-231 breast is 77.9%; in the test with RXF 393 renal, 98%; in the test with SF-268 CNS, 78.2%; with SF-295 CNS, 41.2%; in the test on SF-539 CNS, 65%; in the test on UACC-257 melanoma, 52.1%. Also, the growth was 79.1% in the test with M14 melanoma and 61.2% in the test on HCT-15 colon.
Take `COC(=O)/C(CCC=C(C)C)=C1\[C@@H](OC(C)=O)C[C@@]2(C)[C@H]1C[C@@H](O)[C@H]1[C@@]3(C)CC[C@H](NCCCNCCCCNCCCN)[C@@H](C)[C@@H]3CC[C@@]12C`: the growth was 61.4% with NCI-H23 lung; 67.9% in the test on NCI-H322M lung; 52.1% in the test with HOP-62 NSCLC; 19.4% in the test with NCI-H460 lung; 52.6% in the test with HOP-92 NSCLC; 93.7% in the test on NCI-H522 lung. The growth in the test on A549/ATCC NSCLC was 62.1%; in the test on 786-0 renal it was 44.8%; with COLO 205 colon, 21.6%; in the test with DU-145 prostate it was 70.5%; in the test with K-562 leukemia, 33.4%; with MALME-3M melanoma, 47.2%. Further, the growth was 56% in the test with MDA-MB-231 breast; 75.8% in the test on RXF 393 renal; 81.3% with SF-268 CNS; 41.9% with SF-295 CNS; 66% in the test on SF-539 CNS; 91.9% in the test with UACC-257 melanoma. Besides, the growth is 40% with M14 melanoma and 76.8% with HCT-15 colon.
As to `O=Cc1c(OCc2cnnn2CC(=O)Nc2ccc(Cl)cc2)ccc2ccccc12`, the growth in the test with NCI-H23 lung is 101%; with NCI-H322M lung, 102%; in the test with HOP-62 NSCLC, 101%; with NCI-H460 lung, 104%; with HOP-92 NSCLC, 103%; in the test with NCI-H522 lung, 89.3%. The growth was 104% with A549/ATCC NSCLC; 100% with 786-0 renal; 115% in the test on COLO 205 colon; 109% in the test with DU-145 prostate; 98.6% in the test with K-562 leukemia; 95.2% with MALME-3M melanoma. Moreover, the growth in the test on MDA-MB-231 breast is 98%; in the test on RXF 393 renal it was 111%; in the test with SF-268 CNS, 99%; in the test on SF-295 CNS it was 104%; in the test on SF-539 CNS, 94.5%; in the test with UACC-257 melanoma, 94.6%. Also, the growth in the test on M14 melanoma is 100%; in the test with HCT-15 colon it was 101%.
Take `O=C(Nc1ccc(Br)cc1F)c1cc(Cl)ccc1O`: the growth is -8.01% (active) in the test with NCI-H23 lung; 4.59% (active) in the test with NCI-H322M lung; -14% (active) in the test with HOP-62 NSCLC; 3.19% (active) in the test with NCI-H460 lung; -18.8% (active) in the test on HOP-92 NSCLC; -8.76% (active) in the test with NCI-H522 lung. Further, the growth in the test on A549/ATCC NSCLC was 8.65% (active); with 786-0 renal it was -6.93% (active); in the test on COLO 205 colon it was 24.2%; in the test on DU-145 prostate, 11.8%; in the test with K-562 leukemia, 5.34% (active); in the test on MALME-3M melanoma, -34.7% (active). The growth in the test on MDA-MB-231 breast was -27.9% (active); in the test with RXF 393 renal, -0.138% (active); with SF-268 CNS, 2.69% (active); in the test on SF-295 CNS, -62.6% (active); in the test on SF-539 CNS, -1.11% (active); in the test with UACC-257 melanoma, -14% (active). Moreover, the growth with M14 melanoma is -28.3% (active); in the test on HCT-15 colon it was 2.29% (active).
Take `COc1cccc2c1C=C1CCCCC3=Cc4c(OC)cccc4OC13O2`: the growth in the test with NCI-H23 lung was 55.9%; in the test with NCI-H322M lung it was 61.2%; with HOP-62 NSCLC, 56.8%; with NCI-H460 lung, 25.4%; in the test with HOP-92 NSCLC, 46.8%; in the test on NCI-H522 lung it was 32.7%. The growth was 45.8% in the test with A549/ATCC NSCLC; 41.7% in the test with 786-0 renal; 30.6% with COLO 205 colon; 63.5% in the test with DU-145 prostate; 17.4% with K-562 leukemia; 36.5% with MALME-3M melanoma. Moreover, the growth in the test on MDA-MB-231 breast is 56.7%; in the test with RXF 393 renal, 32.8%; in the test on SF-268 CNS, 50.8%; with SF-295 CNS, 27.2%; in the test on SF-539 CNS, 39.4%; in the test with UACC-257 melanoma, 62.1%. Also, the growth was 27.3% with M14 melanoma and 28.3% in the test with HCT-15 colon.
With `O=C(Nc1ccc(I)cc1F)c1cc(Cl)ccc1O`, the growth in the test with NCI-H23 lung is 1.96% (active); in the test on NCI-H322M lung, 8.59% (active); with HOP-62 NSCLC it was 2.14% (active); in the test on NCI-H460 lung it was 4% (active); in the test with HOP-92 NSCLC it was -15.8% (active); in the test with NCI-H522 lung, -17.1% (active). Also, the growth with A549/ATCC NSCLC was 7% (active); with 786-0 renal it was -7.97% (active); in the test with COLO 205 colon, 42.8%; with DU-145 prostate it was 13.8%; in the test on K-562 leukemia it was 8.14% (active); with MALME-3M melanoma it was -28.9% (active). For the same molecule, the growth was -17.6% (active) in the test with MDA-MB-231 breast; 1.47% (active) in the test with RXF 393 renal; 5.87% (active) in the test with SF-268 CNS; -62.8% (active) in the test with SF-295 CNS; 2.65% (active) in the test with SF-539 CNS; -18.1% (active) in the test with UACC-257 melanoma. Moreover, the results for the growth in the test with M14 melanoma and in the test on HCT-15 colon were -22% (active) and 2.58% (active), respectively.

For the origin of these results see PubChem BioAssay (NCI).
